The values that follow come from PubChem BioAssay AID2284365 (EPA ToxCast).

The source made the active and inactive calls. Rule for the calls: active = hit-call score of the fitted dose curve at least 0.9, where 1 is the maximum; inactive = score below 0.9.

This test in a line: CCTE_Mundy_HCI_iCellGABA_NOG_NeuronCount: CCTE's Neurite Outgrowth Assay in iCellGABA cells for Neuron Count, Mundy Lab. How it is done: CCTE_Mundy_HCI_iCellGABA_NOG is a multiplexed, cell-based-readout assay that uses iCell GABANeurons from FUJIFILM Cellular Dynamics, Inc. (FCDI), human GABAergic enriched neurons derived from induced pluripotent stem (iPS) cells, with measurements taken at 50.33 hours after chemical dosing in a microplate: 96-well plate.CCTE_Mundy_HCI_iCellGABA_NOG_NeuronCount is one of four components of the CCTE_Mundy_HCI_iCellGABA_NOG assay. It measures cell viability related to number of neurons using High Content Imaging of fluorescently labelled markers.Data from the assay component CCTE_Mundy_HCI_iCellGABA_NOG_NeuronCount was analyzed at the endpoint CCTE_Mundy_HCI_iCellGABA_NOG_NeuronCount in the positive analysis fitting direction relative to DMSO as the negative control and baseline of activity. Using a type of viability reporter, loss-of-signal activity can be used to understand developmental effects.
Exposure starts 2 hours post-plating by adding 10 ul of the working solution to 90 ul of media in the wells for a 1/10 dilution. Forty-eight hours after chemical treatment cells are fixed by direct addition of 100 ul of warm (37C) Dulbecco's phosphate buffered saline (DPBS) fixative solution containing 8% paraformaldehyde, 8% sucrose, and 0.1% of 3 mg/ml Hoechst 33342 into each well. Primary antibodies are prepared by dilution in Immunocytochemical Staining Buffer (ISB), 10X Dulbecco's PBS, 0.1% Saponin, 5% Bovine Serum Albumin, 0.5% NaN3 (Sodium Azide) and betaIII-tubulin (rabbit anti-betaIII-tubulin, 1:800) followed by Alexa Fluor-488 secondary (1:500) to label neuronal cell bodies and neurites. A Cellomics ArrayScan VTi HCS Reader is used for automated image acquisition and analysis of neurite outgrowth.
Consider `CNC(=O)CSP(=O)(OC)OC`, for which the half-maximal activity concentration (AC50) (commonly the concentration at which the activity in the assay is half-maximal) is 18.9 µM (active).
Take `CCOP(=O)(OCC)Oc1nc(Cl)c(Cl)cc1Cl`: the result was inactive.
The same measure, in the same setting: the same measure for `CCOP(=S)(Oc1cnc(C(C)(C)C)nc1)OC(C)C` (stereo unspecified): “inactive”; for `COP(=O)(NC(C)=O)SC` (stereo unspecified): “inactive”.
The same measure, in the same setting: the same measure for `CCOP(=O)(OCC)Oc1cc(C)nc(C(C)C)n1`: “inactive”.
For the compound `CCOC(=O)CC(SP(=O)(OC)OC)C(=O)OCC` (stereo unspecified), the compound was classed as inactive.
Turning to `CCCSP(=O)(OCC)SCCC`, the outcome was inactive.
As to `CCOC(=O)CC(SP(=S)(OC)OC)C(=O)OCC` (stereo unspecified), the AC50 was 50 µM (active).
On the same count and under the same terms, the same measure for `CCOP(=S)(OCC)Oc1ccc2c(C)c(Cl)c(=O)oc2c1`: 23.4 µM (active); for `COP(=S)(OC)SCN1C(=O)c2ccccc2C1=O`: 9.92 µM (active); for `CCOP(=S)(OCC)OC(Cl)C(Cl)(Cl)Cl` (stereo unspecified): 9.92 µM (active).
Same read-out and setting: the same measure for `CCOP(=S)(OCC)SCSC(C)(C)C`: 9.92 µM (active); for `CCCCSP(=O)(SCCCC)SCCCC`: 9.92 µM (active).
For `CNC(=O)CSP(=S)(OC)OC`, the result was inactive.
Take `CCOP(=S)(OCC)SCSCC`: the AC50 was 0.316 µM (active).
Consider `CCN(CC)c1nc(C)cc(OP(=S)(OC)OC)n1`, for which the half-maximal activity concentration (AC50) is 19.1 µM (active).
Turning to `CCOP(=O)(SC(C)CC)N1CCSC1=O` (stereo unspecified), the outcome was inactive.
For `COP(=O)(OC)OC(Br)C(Cl)(Cl)Br` (stereo unspecified), the AC50 was 9.92 µM (active).
With `COP(=O)(OC)O/C(=C\Cl)c1cc(Cl)c(Cl)cc1Cl`, the compound was called inactive.
The same measure, in the same setting: the same measure for `CCCSP(=O)(OCC)Oc1ccc(Br)cc1Cl` (stereo unspecified): “inactive”.
In the case of `CCOP(=S)(OCC)Oc1nc(Cl)c(Cl)cc1Cl`, the AC50 is 9.92 µM (active).
Take `COP(N)(=O)SC` (stereo unspecified): the compound was called inactive.
For `CCOP(=S)(OCC)Oc1cc(C)nc(C(C)C)n1`, the result was inactive.
Regarding `COP(=O)(OC)O/C(C)=C/C(=O)N(C)C`, the compound was called inactive.
For the compound `COP(=O)(OC)C(O)C(Cl)(Cl)Cl` (stereo unspecified), the AC50 was 0.205 µM (active).
Consider `COP(=O)(OC)OC=C(Cl)Cl`, for which the outcome was inactive.
